# Assay outcomes from PubChem.
# proKLK7 act – activates the human kallikrein-7 zymogen. 370,000 tested, 0.9% active. activation, % at 7 µM. purified proKLK7, EDANS-DABCYL substrate fluorescence; 100% is mature enzyme control, 0% vehicle. P49862. AID 652039;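 active = activation above the mean of all tested compounds plus 3 SD, computed per campaign excluding outliers beyond control limits, cut at about 13% in these data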
# PG9 Ab binder – small molecules binding HIV-1 gp120 antibody PG9 | TR-FRET gp120-PG9 antibody binding | inhibition, % at 6.7 µM | 360,000 tested, 0.43% active | AID 624416; in the data active = inhibition above about 8.5%
# PP5 inh – blocks human protein phosphatase 5 activity | inhibition, % at 6.7 µM | P53041 | AID 1987 | 320,000 tested, 0.18% active | purified PP5c, OMFP substrate fluorescence;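 active = inhibition above the campaign's mean inhibition across all tested compounds plus 3 SD, cut at about 9.5% in these data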;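 note: 0% = DMSO only and 100% = 100 µM cantharidin control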
# Target sequence (P53041 whole entry, looked up): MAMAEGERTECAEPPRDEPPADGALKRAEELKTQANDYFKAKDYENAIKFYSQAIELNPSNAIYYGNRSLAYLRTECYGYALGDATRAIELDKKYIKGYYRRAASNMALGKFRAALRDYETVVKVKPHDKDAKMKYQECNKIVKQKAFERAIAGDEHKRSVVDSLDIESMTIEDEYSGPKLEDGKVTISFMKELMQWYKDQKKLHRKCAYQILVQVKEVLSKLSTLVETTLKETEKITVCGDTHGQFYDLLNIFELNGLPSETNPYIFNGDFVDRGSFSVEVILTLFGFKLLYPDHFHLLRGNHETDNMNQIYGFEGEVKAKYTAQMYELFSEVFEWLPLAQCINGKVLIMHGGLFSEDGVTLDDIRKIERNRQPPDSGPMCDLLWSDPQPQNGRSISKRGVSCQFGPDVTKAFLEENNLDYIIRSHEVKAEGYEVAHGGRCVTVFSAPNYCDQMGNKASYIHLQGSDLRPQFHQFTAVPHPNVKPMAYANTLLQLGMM
# PP1 counter – blocks human PP1-alpha phosphatase, a PP5 counter-screen; purified PP1alpha, OMFP fluorescence; AID 2235; 320,000 tested, 0.9% active; inhibition, % at 6.7 µM; P62136;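 active = inhibition above the mean inhibition of all tested compounds plus 3 SD, computed separately for each screening campaign, cut at about 15% in these data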
# Rev-erbA mod – modulators of human Rev-erb alpha DNA binding; Rev-erbα–FITC-DNA binding, fluorescence polarization, 90 min; 370,000 tested, 0.79% active; activity, % at 10 µM; AID 1259318; P20393;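 active = activity above about 14%, limit read from the data; passing the limit was not always enough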;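 note: 0% = DMSO wells with 35 nM protein and 100% = DMSO wells with 750 nM protein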
# JMJD2C inh – inhibitors of human GASC-1 (JMJD2C) demethylase; Q9H3R0; GST-JMJD2C(1-420) H3K9me3 demethylation, DELFIA europium; inhibition, % at 2.35 µM; 330,000 tested, 0.069% active;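 active = more than half of a compound's replicate wells show inhibition beyond 50%, single wells judged on their own value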;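 note: signal counts dimethyl H3K9 product captured on neutravidin plate; 0% = median of DMSO wells and 100% = 0.3 times that DMSO median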
# proKLK7 act conf – confirmation of human kallikrein-7 zymogen activators. shares compounds with proKLK7 act. purified proKLK7, EDANS-DABCYL substrate fluorescence; scaled: vehicle 0, mature enzyme 100. activation, % at 7 µM. 3,200 tested, 68% active. AID 686949;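 active = activation, as change over the incubation, above the mean of all tested compounds plus 3 SD, cut at about 13% in these data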
# EDANS-DABCYL int – fluorescence interference counter-screen for KLK7 activators; shares compounds with proKLK7 act; EDANS-DABCYL substrate fluorescence interference, no enzyme, 4 h; solvent 0%, active enzyme control 100%; activation, % at 7 µM; 3,200 tested, 80% active;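 active = activation above the all-compound mean plus 3 SD, ignoring values outside control-based bounds, cut at about 4.8% in these data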;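 note: value is the 4 h activation minus the activation read at time zero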
# K7 EDANS ctr – counter-screen for kallikrein-7 activators: EDANS-DABCYL interference, dose response. EC50, µM. shares compounds with proKLK7 act. EDANS-DABCYL peptide fluorescence interference, no enzyme. 250 tested, 20% active;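 active = compounds that raise the fluorescence signal in this interference counterscreen, with EC50 at or below 10 µM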;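 note: intact quenched peptide substrate alone read at 355 nm excitation and 520 nm emission; signal is fluorescence gain from T0 to T4 after four hours at room temperature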
# The depositor's hits bear a star; / = no result shown. Shown are actives, neighbours in structure and some others; about 2.8% of the full set was active somewhere.
SMILES,proKLK7 act,PG9 Ab binder,PP5 inh,PP1 counter,Rev-erbA mod,JMJD2C inh,proKLK7 act conf,EDANS-DABCYL int,others
O=C(NC1CCC(O)CC1)c1cc(-c2ccc(Cl)cc2)nc2ccccc12 (stereo not drawn),-0.5,-2.0,4.7,1.4,10.6,0.9,/,/,
COc1cccc2c1C(=O)O/C2=C/c1ccc2c(c1)OCO2,16.0*,0.4,0.5,3.1,-12.1,10.6,-237.0,-177.0,
O=C(O)c1cccc(CN2C(=O)SC(Nc3cccc4ccccc34)C2=O)c1 (stereo not drawn),60.0*,-1.1,0.8,6.8,-2.4,-26.9,61.8*,69.3*,
COc1ccc2oc(-c3ccccc3)c(C(N)=O)c2c1,13.0*,0.5,-1.2,0.5,11.9,-2.1,10.1,18.5*,
CN1CCSc2ccc(C(=O)NCc3cccc(F)c3)cc21,49.3*,-0.2,2.6,-2.0,-3.9,-11.6,51.5*,1.1,K7 EDANS ctr=>69.5
N#CC1=C(N)Oc2cc(N)ccc2C1c1ccc(F)cc1F (stereo not drawn),17.0*,-2.0,0.2,1.9,4.2,-5.5,13.4*,15.0*,
Cc1cc(NS(=O)(=O)c2ccc(NC(=O)CSc3nnc(-c4ccncc4)n3Cc3ccco3)cc2)nc(C)n1,-0.4,/,/,/,3.4,/,/,/,
Cn1c(COc2ccccc2O)[n+](C)c2ccccc21,-0.4,0.1,-0.7,-3.4,-1.2,-12.5,/,/,
O=C(NCCO)c1ccc(-c2cnc3cccnn23)cc1,48.3*,1.2,/,/,-8.4,/,62.8*,78.2*,
Cc1ccccc1N1CCN(CCc2nnc3n2CCCC3)CC1,/,/,/,/,-1.9,/,/,/,
CCCCN(CC)CCNC(=O)c1cc2c(=O)[nH]c3ccc(C)cc3c2s1,15.7*,1.4,0.7,4.3,1.0,-1.3,-47.3,-54.5,
COC(=O)[C@]12C[C@H](CC(=O)N3CCOCC3)C(=O)N(CCC3=CCCCC3)C1=C[C@H](C1CCCC1)O[C@@H]2C,0.5,/,/,/,-0.4,/,/,/,
COc1ccc2c(c1)C(=O)CC(O)(C(F)F)O2 (stereo not drawn),45.3*,-0.8,-0.5,-3.0,-1.5,-4.4,40.0*,32.8*,
O=C(O)CCCC(=O)N1CCN(c2nc(-c3ccccc3)c3ccccc3n2)CC1,16.0*,0.0,-0.4,3.8,-3.9,15.6,9.2,8.0*,
CCCCNC(=O)C[C@H]1C[C@@]2(C(=O)OC)C(=C[C@H](C(C)C)O[C@@H]2C2CC2)N(Cc2ccc(Cl)cc2Cl)C1=O,-0.5,/,/,/,1.8,/,/,/,
Cc1cccc(NC(=O)Cn2nnc(C(=O)NCc3cccs3)c2N)c1C,0.3,-0.2,-0.8,0.1,-7.8,-1.4,/,/,
COc1ccc(CC(=O)Nc2ccc(-c3cn4ccccc4n3)cc2)cc1OC,32.6*,-0.1,0.4,-4.5,0.3,8.2,4.8,1.5,
O=C1O[C@@H](CO)[C@H](O)[C@@H](O)[C@@H]1O,/,/,/,/,-2.7,/,/,/,
C#CCNC(=O)C[C@H]1C[C@@]2(C(=O)OC)C(=C[C@H](C(C)(C)C)O[C@@H]2C)N(Cc2ccc3c(c2)OCO3)C1=O,0.5,-1.3,/,/,8.9,/,/,/,
CCOC(=O)c1cc2c(=O)n3ccccc3nc2n(C(C)C)c1=NC(=O)c1ccncc1,37.2*,-4.1,3.0,1.3,-3.1,-40.3,56.2*,61.6*,
COc1ccc(/C=N/NC(=O)c2cc(-c3ccccc3)nc3ccccc23)c(OC)c1,274.8*,-0.1,6.1,-5.0,1.1,4.6,171.2*,219.7*,
CCN(CC)S(=O)(=O)c1ccc(NS(=O)(=O)c2ccc(F)cc2)cc1,-0.4,-2.5,1.6,0.0,0.6,8.7,/,/,
COCC(=O)N1CCC(C(=O)NC2CCCc3ccccc32)CC1 (stereo not drawn),-0.1,/,/,/,7.6,/,/,/,
Nc1ccc(-c2nc3cc(N)ccc3o2)cc1,55.0*,3.7,3.1,0.7,1.4,17.2,64.8*,75.2*,
O=C(c1ccc(Cn2c(=S)[nH]c3ccc(N4CCOCC4)cc3c2=O)cc1)N1CCC(N2CCCCC2)CC1,27.6*,0.6,-0.5,10.2,-4.9,1.7,-34.4,-40.8,
SMILES,proKLK7 act,PG9 Ab binder,PP5 inh,PP1 counter,Rev-erbA mod,JMJD2C inh,proKLK7 act conf,EDANS-DABCYL int,others
Cc1c(O)c(CN2CCCC2)cc2c3c(c(=O)oc12)CCC3,70.5*,0.1,1.1,1.5,-0.4,4.3,66.9*,65.2*,
C(#CC1CCCC1)c1ccc2c(c1)COc1c3ccccc3nn1-2,-0.4,-0.6,-4.1,-3.6,3.3,5.3,/,/,
CCOC(=O)C1(C(=O)OCC)N=C(c2ccccc2)C=C1c1ccccc1,-0.2,-0.6,/,/,1.1,/,/,/,
CCC(=O)Nc1ccc(NC(=O)CSc2nc3cc4c(cc3cc2C)CCC4)cc1,0.4,1.3,-2.1,-2.0,16.2,1.8,/,/,
O=C(Cc1c[nH]c2ccccc12)Nc1ccc(Nc2cccnc2)cc1,0.2,-1.6,/,/,-1.8,/,/,/,
Cn1ccc2c(-c3cccc(C=O)c3)cc3c(c21)C1CCC3O1 (stereo not drawn),17.4*,-0.6,/,/,-3.6,/,15.3*,13.8*,
COc1cc2ccc(=O)oc2cc1OCC(O)C(C)(C)O (stereo not drawn),21.0*,1.9,3.1,-4.7,-3.4,11.2,32.9*,47.6*,
COCCCNC(=O)C[C@H]1C[C@H](C(=O)N2CCCCC2)[C@@]2(CCc3ccccc3)c3[nH]c4cc(-c5ccco5)ccc4c3CCN2C1=O,22.2*,-0.4,/,/,-2.6,/,-26.6,-27.4,
COc1cccc2cc(C(=O)C3=C(O)C(=O)N(Cc4ccco4)C3c3cccnc3)oc12 (stereo not drawn),/,/,-1.3,11.6,/,-2.0,/,/,
Cc1ccc(Cn2cc(CN3[C@H](C)COc4cc(Br)ccc4S3(=O)=O)nn2)cc1,0.3,/,/,/,1.2,/,/,/,
CCCCN1CN2Cc3cc(F)ccc3C2CS1(=O)=O (stereo not drawn),-0.4,/,/,/,0.4,/,/,/,
O=c1oc(-c2cccc(Cl)c2)nc2c1cnn2-c1ccccc1,0.0,1.3,0.4,1.6,0.1,37.7,/,/,
COc1cc(/C=N/NC(=O)Nc2cccc3nsnc23)cc(OC)c1OC,-0.6,-0.3,/,/,5.8,-8.1,/,/,
Cn1c(=O)c2cc(NC(=O)CCc3ccc4c(c3)OCO4)ccc2n1Cc1ccc(F)cc1,31.6*,0.3,/,/,8.5,/,64.8*,71.9*,
C[C@@H]1CC2C3C[C@H](F)C4=CC(=O)C=C[C@]4(C)[C@@]3(F)[C@@H](O)C[C@]2(C)[C@@]1(O)C(=O)COC(=O)C(C)(C)C (stereo partly drawn),/,/,/,/,-0.9,/,/,/,
CNC(=O)c1cc(Nc2nnc(-c3ccc(C)c(S(N)(=O)=O)c3)c3ccccc23)ccc1OC,211.6*,-0.8,1.6,-3.3,-2.7,9.6,223.0*,136.2*,
O=C(CSc1nnnn1-c1ccccc1)Nc1ncc(Cc2ccccc2Cl)s1,-1.1,-3.0,0.3,1.4,-4.0,8.1,/,/,
COc1cccc(Nc2ccc(C(=O)O)cc2N)c1,30.3*,-10.6,-1.4,1.3,0.0,-21.3,2.9,0.1,
